Of roughly 7,900 targets only a part is listed; those with a hit were picked by preference. About 0.6% of all pairs of compound and target were hits.
What was measured:
Assay in all cases: log2 fold change, soluble protein after heating vs DMSO (PISA); higher = thermal stabilisation; K562 cells, 10 uM, 30 min; active = over 0.2 and 3.5 SD of the protein, either way, in both replicates (recomputed)
erlotinib = compound: C#Cc1cccc(Nc2ncnc3cc(OCCOC)c(OCCOC)cc23)c1 [erlotinib]
Outline: (§1)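 Values are thermal stability changes relative to control samples and are taken from duplicates. They are stated as log2 fold changes. Before quantification by TMTpro 16plex LC-MS/MS with equalised channel sums, K562 cells at 2×10^6 cells/mL were treated with 10 μM compound for 30 min, heated in aliquots for 3 min across 48°C-58°C, pooled, extracted in PBS with 0.5% NP-40 at 4°C, and centrifuged at 21,000xg for 90 min to give the soluble supernatant.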

[1] = compound: C/C(=N\NC(=O)C1=CC(=CC=C1)S(=O)(=O)N2CCOCC2)/C3=C(C=CC(=C3)Cl)O
Outline: as §1

[2] = compound: C1=CC(=C(C=C1Cl)C2=NC3=NC=CN=C3C(=N2)NC4=CC=NC=C4)F
Outline: as §1

[3] = compound: C1=CC(=CC=C1C2=NC3=C(N2)C=C(C=C3)C(=O)N)OC4=CC=C(C=C4)Cl
Outline: as §1

[4] = compound: C1=CC2=C(C=CC(=C2)/C=C\3/C(=O)NC(=NCC4=CC=CS4)S3)N=C1
Outline: as §1

[5] = compound: C1=CC2=NC=CN=C2C=C1/C=C/3\C(=O)NC(=O)S3
Outline: as §1

[6] = compound: C1=CC=C2C(=C1)C3=NNC4=CC=CC(=C43)C2=O
Outline: as §1

[7] = compound: C1CCN(C1)C(=O)NC2=CC=CC(=C2)NC3=NC=C(C(=N3)NCCC4=CN=CN4)Br
Outline: as §1

[8] = compound: C1CN(CCC1(CC2=CC=C(C=C2)Cl)N)C3=NC=NC4=C3C=CN4
Outline: as §1

ibrutinib = compound: C=CC(=O)N1CCC[C@@H](n2nc(-c3ccc(Oc4ccccc4)cc3)c3c(N)ncnc32)C1 [ibrutinib]
Outline: as §1

[9] = compound: CC(=O)c1cnc2ccc(-c3cc(Cl)c(O)c(Cl)c3)nc2c1N[C@H]1CC[C@H](CN(C)C)CC1
Outline: as §1

[10] = compound: CC(C)(O)CC(=O)NCCn1ccc2ncnc(Nc3ccc(Oc4cccc(C(F)(F)F)c4)c(Cl)c3)c21
Outline: as §1

[11] = compound: CC(C)C1=C2N=C(C=C(N2N=C1)NCC3=CC=CC=C3)NCCCCCCN
Outline: as §1

[12] = compound: CC1=C(C(CC(=O)N1)C2=CC=C(C=C2)C(F)(F)F)C(=O)NC3=C(C=C4C(=C3)C=NN4)F
Outline: as §1

[13] = compound: CC1=C(C2=C(C=C1)C(=O)C3=CC=CC=C3N2CCCN)C
Outline: as §1

[14] = compound: C1=CC=C(C=C1)C2=NC(=C(N2)C3=CC=NC=C3)C4=CC(=C(C=C4)Cl)O
Outline: as §1

IRAK-1-4 Inhibitor I = compound: C1COCCN1CCN2C3=CC=CC=C3N=C2NC(=O)C4=CC(=CC=C4)[N+](=O)[O-] [IRAK-1-4 Inhibitor I]
Outline: as §1

ralimetinib = compound: CC(C)(C)Cn1c(N)nc2ccc(-c3[nH]c(C(C)(C)C)nc3-c3ccc(F)cc3)nc21 [ralimetinib]
Outline: as §1

[15] = compound: CC(C)C[C@@H](C=O)NC(=O)[C@H](CC(C)C)NC(=O)[C@H](CC(C)C)NC(=O)OCc1ccccc1
Outline: as §1

pinometostat = compound: CC(C)N(C[C@H]1O[C@@H](n2cnc3c(N)ncnc32)[C@H](O)[C@@H]1O)[C@H]1C[C@@H](CCc2nc3cc(C(C)(C)C)ccc3[nH]2)C1 [pinometostat]
Outline: as §1

Measured: log2 fold change

SH3PXD2B (UniProt A1X283)
Sequence of UniProt A1X283 (A1X283 whole entry, looked up): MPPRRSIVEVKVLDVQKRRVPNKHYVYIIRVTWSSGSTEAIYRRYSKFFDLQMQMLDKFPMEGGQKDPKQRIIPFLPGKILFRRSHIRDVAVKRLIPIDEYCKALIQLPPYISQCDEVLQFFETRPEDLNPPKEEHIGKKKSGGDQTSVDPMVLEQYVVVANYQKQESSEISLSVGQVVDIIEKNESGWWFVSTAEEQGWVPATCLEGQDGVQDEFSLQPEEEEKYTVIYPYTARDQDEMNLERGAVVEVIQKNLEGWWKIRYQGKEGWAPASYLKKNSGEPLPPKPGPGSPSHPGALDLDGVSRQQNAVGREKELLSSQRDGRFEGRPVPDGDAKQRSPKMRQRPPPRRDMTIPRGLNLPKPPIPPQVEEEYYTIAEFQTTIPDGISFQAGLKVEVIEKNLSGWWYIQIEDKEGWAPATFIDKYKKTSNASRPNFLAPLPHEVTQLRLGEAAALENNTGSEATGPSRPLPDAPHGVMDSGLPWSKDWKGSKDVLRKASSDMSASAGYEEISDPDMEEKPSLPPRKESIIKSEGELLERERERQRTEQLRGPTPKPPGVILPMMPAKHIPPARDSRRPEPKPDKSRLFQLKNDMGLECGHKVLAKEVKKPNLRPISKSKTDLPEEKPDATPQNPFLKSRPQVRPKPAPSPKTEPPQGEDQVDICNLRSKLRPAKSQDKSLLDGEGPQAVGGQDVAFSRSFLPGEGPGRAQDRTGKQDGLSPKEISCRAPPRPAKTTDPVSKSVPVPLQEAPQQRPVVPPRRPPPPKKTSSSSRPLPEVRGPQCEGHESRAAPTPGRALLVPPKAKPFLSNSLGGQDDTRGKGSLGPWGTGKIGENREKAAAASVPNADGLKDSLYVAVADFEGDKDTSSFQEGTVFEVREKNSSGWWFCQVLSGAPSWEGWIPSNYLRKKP
inactive: erlotinib 0 | [1] -0.036 | [2] -0.013 | [3] -0.153 | [4] 0.04 | [5] -0.012 | [6] 0.04 | [7] -0.034 | [8] 0.132 | ibrutinib -0.115 | [9] -0.005 | [10] 0.035 | [11] 0.075 | [12] -0.054 | [13] 0.027

RBMY1E (UniProt A6NEQ0)
Sequence of UniProt A6NEQ0 (A6NEQ0 whole entry, looked up): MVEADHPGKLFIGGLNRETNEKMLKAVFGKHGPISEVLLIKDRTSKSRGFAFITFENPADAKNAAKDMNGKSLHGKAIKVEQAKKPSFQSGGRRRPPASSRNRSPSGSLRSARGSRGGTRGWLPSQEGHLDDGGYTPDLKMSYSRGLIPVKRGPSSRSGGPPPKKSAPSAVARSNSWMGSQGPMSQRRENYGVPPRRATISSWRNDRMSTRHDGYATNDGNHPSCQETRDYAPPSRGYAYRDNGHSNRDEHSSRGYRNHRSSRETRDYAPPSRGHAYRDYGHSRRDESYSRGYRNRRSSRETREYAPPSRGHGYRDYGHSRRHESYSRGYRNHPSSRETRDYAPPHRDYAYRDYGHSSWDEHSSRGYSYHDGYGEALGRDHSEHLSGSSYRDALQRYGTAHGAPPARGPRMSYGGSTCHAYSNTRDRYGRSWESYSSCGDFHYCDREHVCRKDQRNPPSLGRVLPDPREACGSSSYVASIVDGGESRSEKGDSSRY
inactive: erlotinib -0.238 | [3] 0.06 | [5] -0.003 | [14] -0.044 | [7] -0.072 | [8] -0.099 | IRAK-1-4 Inhibitor I 0.019 | ibrutinib -0.024 | ralimetinib 0.131 | [11] 0.134 | [15] 0.141 | pinometostat -0.032 | [12] 0.026 | [13] -0.01

SDCBP isoform 2 (UniProt O00560)
Sequence of UniProt O00560 (O00560 whole entry, looked up): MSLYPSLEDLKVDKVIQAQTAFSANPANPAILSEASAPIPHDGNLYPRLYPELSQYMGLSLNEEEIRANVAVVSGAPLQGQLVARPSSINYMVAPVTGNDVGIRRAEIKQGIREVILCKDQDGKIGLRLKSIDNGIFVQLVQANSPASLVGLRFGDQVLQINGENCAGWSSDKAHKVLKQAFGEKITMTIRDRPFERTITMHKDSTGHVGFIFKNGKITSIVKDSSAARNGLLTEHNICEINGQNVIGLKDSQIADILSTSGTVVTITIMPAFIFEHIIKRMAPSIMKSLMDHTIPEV
inactive: erlotinib 0.157 | [2] 0.007 | [3] 0.159 | [5] 0.009 | [14] -0.299 | [7] 0.249 | [8] 0.096 | ibrutinib 0 | ralimetinib 0.06 | [10] 0.008 | [11] -0.444 | [15] 0.13 | [12] -0.29 | [13] 0.033

SAMD4B (UniProt Q5PRF9)
inactive: erlotinib -0.117 | [2] -0.17 | [3] -0.13 | [5] 0.124 | [14] -0.135 | [7] 0.037 | [8] 0.045 | IRAK-1-4 Inhibitor I 0.007 | ibrutinib -0.024 | ralimetinib 0.053 | [10] 0.133 | [11] 0.142 | [15] 0.04 | pinometostat 0.051 | [12] 0.05 | [13] 0.039

SCLT1 (UniProt Q96NL6)
inactive: [5] -0.002 | [7] -0.088 | [8] 0.051 | IRAK-1-4 Inhibitor I -0.046 | ibrutinib -0.049 | pinometostat 0.005 | [12] -0.118 | [13] 0.129

SLC12A5 (UniProt Q9H2X9)
Sequence of UniProt Q9H2X9 (Q9H2X9 whole entry, looked up): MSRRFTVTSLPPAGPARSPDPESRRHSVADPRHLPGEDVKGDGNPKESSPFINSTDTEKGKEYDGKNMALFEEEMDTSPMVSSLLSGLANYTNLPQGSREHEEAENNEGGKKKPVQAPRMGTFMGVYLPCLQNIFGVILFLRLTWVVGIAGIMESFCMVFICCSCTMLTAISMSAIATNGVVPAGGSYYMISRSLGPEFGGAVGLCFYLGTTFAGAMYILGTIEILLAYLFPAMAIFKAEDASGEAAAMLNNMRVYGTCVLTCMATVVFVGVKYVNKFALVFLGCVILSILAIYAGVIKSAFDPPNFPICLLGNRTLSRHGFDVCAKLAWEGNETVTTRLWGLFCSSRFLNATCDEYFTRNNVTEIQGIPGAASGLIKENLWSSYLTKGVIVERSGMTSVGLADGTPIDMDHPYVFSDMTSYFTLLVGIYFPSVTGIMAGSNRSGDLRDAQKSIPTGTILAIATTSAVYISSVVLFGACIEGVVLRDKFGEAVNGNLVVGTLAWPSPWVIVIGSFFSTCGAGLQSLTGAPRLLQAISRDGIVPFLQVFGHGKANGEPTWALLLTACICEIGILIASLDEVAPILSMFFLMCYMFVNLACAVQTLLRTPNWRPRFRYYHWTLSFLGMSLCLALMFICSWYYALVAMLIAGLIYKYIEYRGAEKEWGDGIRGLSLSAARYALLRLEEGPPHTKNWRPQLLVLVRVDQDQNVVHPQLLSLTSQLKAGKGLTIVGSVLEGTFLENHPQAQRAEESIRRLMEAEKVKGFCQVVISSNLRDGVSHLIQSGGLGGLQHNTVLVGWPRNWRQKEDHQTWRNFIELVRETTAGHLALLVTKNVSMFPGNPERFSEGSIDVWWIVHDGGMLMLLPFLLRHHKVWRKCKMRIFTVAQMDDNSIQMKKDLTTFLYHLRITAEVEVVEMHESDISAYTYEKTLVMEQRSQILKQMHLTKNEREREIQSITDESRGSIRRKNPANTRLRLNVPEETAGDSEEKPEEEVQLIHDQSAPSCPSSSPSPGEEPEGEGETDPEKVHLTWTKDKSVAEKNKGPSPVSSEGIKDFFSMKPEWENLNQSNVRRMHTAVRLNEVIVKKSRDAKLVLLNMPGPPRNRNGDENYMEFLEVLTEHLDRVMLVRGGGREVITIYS
inactive: erlotinib 0.036 | [1] 0.054 | [3] 0.034 | [4] 0.098 | [5] -0.021 | [6] -0.138 | [7] 0.038 | [8] 0.103 | IRAK-1-4 Inhibitor I -0.024 | ibrutinib -0.006 | [9] -0.101 | [10] 0.14 | [11] 0.052 | pinometostat -0.113 | [13] 0.047
active: [2] -0.49

RMDN2 isoform 2 (UniProt Q96LZ7)
Sequence of UniProt Q96LZ7 (Q96LZ7 whole entry, looked up): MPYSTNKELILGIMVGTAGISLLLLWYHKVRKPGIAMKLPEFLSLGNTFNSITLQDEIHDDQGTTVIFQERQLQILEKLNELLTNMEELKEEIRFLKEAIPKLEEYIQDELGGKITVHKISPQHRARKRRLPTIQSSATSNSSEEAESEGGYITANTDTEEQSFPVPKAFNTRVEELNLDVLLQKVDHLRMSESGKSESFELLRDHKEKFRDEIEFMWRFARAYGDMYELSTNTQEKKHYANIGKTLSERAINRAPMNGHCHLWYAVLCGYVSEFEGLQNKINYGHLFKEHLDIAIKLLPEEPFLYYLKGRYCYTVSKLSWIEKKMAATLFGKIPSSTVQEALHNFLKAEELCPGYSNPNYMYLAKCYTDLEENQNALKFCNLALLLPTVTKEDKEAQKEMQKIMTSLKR
inactive: [14] 0.088 | IRAK-1-4 Inhibitor I 0.034 | ralimetinib 0.095 | [15] 0.137 | pinometostat 0.025 | [12] -0.192

RAPGEF4 (UniProt Q8WZA2)
active: [1] -0.636
inactive: erlotinib 0.271 | [2] 0.057 | [3] 0.053 | [4] 0.19 | [5] 0.029 | [6] -0.014 | [7] -0.038 | [8] 0.18 | IRAK-1-4 Inhibitor I -0.184 | ibrutinib -0.025 | [9] -0.022 | [10] 0.065 | [11] 0.089 | pinometostat -0.096 | [13] 0.109

RICTOR isoform 3 (UniProt Q6R327)
Sequence of UniProt Q6R327 (Q6R327 whole entry, looked up): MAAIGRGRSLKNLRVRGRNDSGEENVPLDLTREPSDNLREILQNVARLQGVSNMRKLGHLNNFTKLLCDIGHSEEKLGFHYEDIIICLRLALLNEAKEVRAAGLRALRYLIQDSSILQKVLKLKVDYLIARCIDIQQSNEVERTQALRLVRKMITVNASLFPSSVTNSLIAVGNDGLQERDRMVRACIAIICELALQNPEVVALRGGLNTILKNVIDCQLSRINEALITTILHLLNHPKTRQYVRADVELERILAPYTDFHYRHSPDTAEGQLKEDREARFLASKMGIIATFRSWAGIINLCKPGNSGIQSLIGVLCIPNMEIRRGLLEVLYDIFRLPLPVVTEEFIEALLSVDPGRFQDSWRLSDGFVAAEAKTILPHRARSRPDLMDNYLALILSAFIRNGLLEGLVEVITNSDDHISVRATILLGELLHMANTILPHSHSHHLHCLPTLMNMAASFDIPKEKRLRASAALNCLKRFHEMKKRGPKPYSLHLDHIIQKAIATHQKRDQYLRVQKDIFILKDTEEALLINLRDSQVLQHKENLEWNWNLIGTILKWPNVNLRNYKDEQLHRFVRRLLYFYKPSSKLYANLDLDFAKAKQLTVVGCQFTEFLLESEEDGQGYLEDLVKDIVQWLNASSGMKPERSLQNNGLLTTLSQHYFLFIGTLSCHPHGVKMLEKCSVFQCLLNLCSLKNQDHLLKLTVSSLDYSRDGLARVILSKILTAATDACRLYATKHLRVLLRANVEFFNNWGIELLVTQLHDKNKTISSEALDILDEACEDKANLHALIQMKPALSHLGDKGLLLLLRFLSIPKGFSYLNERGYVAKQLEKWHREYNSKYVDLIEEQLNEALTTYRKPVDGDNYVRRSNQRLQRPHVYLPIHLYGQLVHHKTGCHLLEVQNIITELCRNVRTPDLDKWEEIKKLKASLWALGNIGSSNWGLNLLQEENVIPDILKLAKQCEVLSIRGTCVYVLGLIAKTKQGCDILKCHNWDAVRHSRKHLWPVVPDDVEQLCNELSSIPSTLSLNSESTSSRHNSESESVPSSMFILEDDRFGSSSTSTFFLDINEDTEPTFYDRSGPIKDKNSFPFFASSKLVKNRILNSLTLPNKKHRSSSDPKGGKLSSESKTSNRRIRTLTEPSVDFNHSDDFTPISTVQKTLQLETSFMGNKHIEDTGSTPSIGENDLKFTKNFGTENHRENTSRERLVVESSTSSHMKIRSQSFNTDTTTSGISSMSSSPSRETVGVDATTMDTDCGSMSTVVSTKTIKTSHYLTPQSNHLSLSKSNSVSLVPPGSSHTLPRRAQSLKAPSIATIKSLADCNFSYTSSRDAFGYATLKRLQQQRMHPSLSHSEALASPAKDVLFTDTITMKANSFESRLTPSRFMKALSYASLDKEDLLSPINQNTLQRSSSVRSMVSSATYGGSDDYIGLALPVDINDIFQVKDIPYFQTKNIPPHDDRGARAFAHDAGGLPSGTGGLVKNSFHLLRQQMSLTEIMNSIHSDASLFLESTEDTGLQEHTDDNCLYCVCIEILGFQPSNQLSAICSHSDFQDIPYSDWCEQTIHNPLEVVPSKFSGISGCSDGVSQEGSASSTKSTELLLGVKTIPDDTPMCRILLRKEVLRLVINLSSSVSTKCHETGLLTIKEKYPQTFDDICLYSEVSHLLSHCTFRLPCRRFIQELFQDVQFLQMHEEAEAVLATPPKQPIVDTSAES
active: [9] 0.866
inactive: erlotinib 0.116 | [1] 0.025 | [2] -0.067 | [3] 0.36 | [4] -0.031 | [6] -0.136 | [7] 0.054 | [8] -0.001 | [10] -0.084 | [11] -0.584 | [12] 0.07 | [13] -0.223

RPS6KA3 (UniProt P51812)
inactive: erlotinib -0.024 | [1] 0.08 | [2] 0.018 | [3] 0.072 | [5] 0.061 | [14] -0.043 | [7] -0.085 | [8] -0.017 | IRAK-1-4 Inhibitor I 0.03 | ibrutinib -0.048 | [9] -0.194 | [10] -0.061 | [11] -0.076 | [15] 0.121 | pinometostat 0.011 | [12] 0.01 | [13] 0.001
active: [6] -0.345 | ralimetinib -0.359

Source: the supplement of paper PMC10849652
